GCN5L2 inh = qHTS Assay for Inhibitors of GCN5L2 | Histone acetyltransferase KAT2A (Homo sapiens), Q92830 | GCN5L2 HAT assay, ThioGlo1 CoA-SH fluorescence | Potency, µM (titrated, usually from 58.9 µM), inactives show top-dose activity change, negative = inhibition, hits mostly inhibitors | 0.21% of 390,000 active | AID 504327, 2011
Target sequence (Q92830 whole entry, looked up): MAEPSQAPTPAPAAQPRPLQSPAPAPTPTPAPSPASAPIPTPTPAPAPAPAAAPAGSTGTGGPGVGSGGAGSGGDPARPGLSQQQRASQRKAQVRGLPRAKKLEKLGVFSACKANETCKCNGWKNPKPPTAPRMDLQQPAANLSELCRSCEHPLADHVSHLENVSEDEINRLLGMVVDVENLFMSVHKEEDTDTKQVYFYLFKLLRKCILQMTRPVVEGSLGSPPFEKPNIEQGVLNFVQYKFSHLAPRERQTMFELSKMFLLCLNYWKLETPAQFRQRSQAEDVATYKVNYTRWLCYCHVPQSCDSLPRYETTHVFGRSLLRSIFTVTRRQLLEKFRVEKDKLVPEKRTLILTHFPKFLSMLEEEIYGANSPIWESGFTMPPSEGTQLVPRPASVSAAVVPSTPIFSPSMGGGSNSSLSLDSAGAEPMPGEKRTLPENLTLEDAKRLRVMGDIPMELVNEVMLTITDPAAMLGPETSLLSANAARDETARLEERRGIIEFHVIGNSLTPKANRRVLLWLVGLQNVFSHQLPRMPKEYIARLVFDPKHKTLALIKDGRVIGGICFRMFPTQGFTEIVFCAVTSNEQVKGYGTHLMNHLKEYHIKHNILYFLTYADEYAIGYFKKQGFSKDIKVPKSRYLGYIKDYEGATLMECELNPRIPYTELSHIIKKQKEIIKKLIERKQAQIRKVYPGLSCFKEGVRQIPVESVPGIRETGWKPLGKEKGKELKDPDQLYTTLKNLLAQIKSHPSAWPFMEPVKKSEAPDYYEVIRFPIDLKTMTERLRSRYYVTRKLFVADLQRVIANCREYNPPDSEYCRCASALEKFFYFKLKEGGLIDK
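qHTS, 1536-well. 20nM enzyme, pH 7.5 HEPES/EDTA/Tween-20 buffer; 15 min compound preinc., RT. Start: 75uM H3(1-25), 70uM AcCoA, 50uM ThioGlo1. Read Ex340/Em540 at t=0 (autofluorescence flag) and t=20 min.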
VDR inh = Inhibitors of the vitamin D receptor (VDR): qHTS. Vitamin D3 receptor (Homo sapiens), P11473. VDR-SRC2-3 peptide fluorescence polarization, 2 h. Potency, µM, for inactives: max response, negative = inhibition, usual class: inhibitors. 0.93% of 400,000 active
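Fluorescence polarization assay of small-molecule disruption of VDR binding to coregulator peptide SRC2-3. Compounds and controls pin-transferred, then read after 2 h incubation at ambient room temperature.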
DT40 TDP1 CPT = qHTS for Inhibitors of human tyrosyl-DNA phosphodiesterase 1 (TDP1): qHTS in cells in presence of CPT; chicken DT40 Tdp1-/-;hTDP1 cells + 20 nM CPT, ATP luminescence, 48 h; Potency, µM (top dose mostly 46.2 µM), for inactives: at the top dose activity change, negative = growth inhibition, most hits filed as inhibitors; 12% of 420,000 active; note: nearly all actives have a fitted effect of over 55% in size
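Chicken DT40 Tdp1-/- cells stably complemented with human TDP1 were seeded at 400 cells/well in medium containing 20 nM camptothecin, exposed to pin-transferred compounds, and grown at 37 °C for at least 48 hr. Viability was read as ATP luminescence.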
TDP1 block = qHTS Assay for Inhibitors of Tyrosyl-DNA Phosphodiesterase (TDP1). Tyrosyl-DNA phosphodiesterase 1 (Homo sapiens), Q9NUW8. recombinant TDP1, AlphaScreen DNA substrate cleavage. Potency, µM (highest dose often 130 µM), for the others: at the highest dose activity change, negative = inhibition, hits mostly inhibitors. 0.28% of 350,000 active. AID 485290, 2010; note: nearly all actives have a fitted effect of over 40% in size
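Here, a 5' biotin and 3' phosphotyrosine-FITC DNA oligonucleotide reports Tdp1 activity: intact substrate bridges AlphaScreen beads, while cleavage leaves a 3' phosphate and drops signal. All incubations at room temperature.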
DT40 TDP1 no CPT = qHTS for Inhibitors of human tyrosyl-DNA phosphodiesterase 1 (TDP1): qHTS in cells in absence of CPT | DT40 Tdp1-/- hTDP1 cells, no CPT, ATP luminescence, 48 h | Potency, µM (titrated, usually from 46.2 µM), without a hit: at the top dose activity change, negative = growth inhibition, usual class: inhibitors | 15% of 420,000 active | AID 686978, 2013; note: nearly all actives have a fitted effect of over 55% in size
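Cells were dispensed at 400 per well, compounds added by pin tool, plates incubated ≥48 hr at 37 °C, then CellTiter-Glo added for 30 min at room temperature before luminescence reading. Line: DT40 Tdp1-/- complemented with hTDP1; camptothecin omitted.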
PLK1 PBD inh = qHTS for Inhibitors of PLK1-PDB (polo-like kinase 1 - polo-box domain): Primary Screen. AID 720504, 2013. Serine/threonine-protein kinase PLK1 (Homo sapiens), P53350. 2.8% of 360,000 active. Plk1 PBD binding of FITC phosphopeptide, fluorescence polarization. Potency, µM, for the others: max response, negative = inhibition, most hits filed as inhibitors; note: series mostly up to about 57 µM; nearly all actives have a fitted effect of over 65% in size
Active calls of the source: *. An excerpt weighted towards active compounds, which were near 18% of everything screened. Calls come from the whole dose curve; as a rule, active = well fitted curve in the direction sought with a large enough effect; inconclusive = small, poorly fitted or top-dose-only effect, or another doubt; inactive = no such curve, though single readings can be large; an effect the other way counts as inactive or inconclusive. % is set by controls: 0 for no effect and ±100 for the full control effect; potency is the fitted concentration of half-maximal effect.

For CNC(=O)C1CCN(S(=O)(=O)c2c(C)noc2/C=C/c2ccccc2F)CC1 the results were GCN5L2 inh 0%, VDR inh -5%, DT40 TDP1 CPT -20%, DT40 TDP1 no CPT -14% and PLK1 PBD inh -10%.
C[C@H](CO)N1C[C@H](C)[C@@H](CN(C)C(=O)Nc2ccccc2)Oc2c(NC(=O)C3CCCCC3)cccc2C1=O was read as GCN5L2 inh 3%, VDR inh -26%, DT40 TDP1 CPT -17%, TDP1 block 0%, DT40 TDP1 no CPT -10% and PLK1 PBD inh 0%.
For CCOC(=O)[C@]12CCCC=C1N(CCC1=CCCCC1)C(=O)[C@H](CC(=O)NCc1ccccc1)C2 the results were DT40 TDP1 CPT inconclusive, DT40 TDP1 no CPT 16µM* and PLK1 PBD inh -2%.
For CC(C)=CCCC(C)=CCN1C(=O)CN(C)C1=O the results were DT40 TDP1 CPT inconclusive, DT40 TDP1 no CPT inconclusive and PLK1 PBD inh 4%.
`CC1CN(c2c(F)c(N)c3c(=O)c(C(=O)O)cn(C4CC4)c3c2F)CC(C)N1` (centres undefined) gave GCN5L2 inh -6%, VDR inh 7% and TDP1 block -9%.
Screening C/C(=N\NC(=S)NC1CCCCC1)c1cccc(C(F)(F)F)c1 returned GCN5L2 inh 0%, VDR inh -21%, DT40 TDP1 CPT 21µM*, DT40 TDP1 no CPT 23µM* and PLK1 PBD inh -5%.
For Cc1ccc(NS(=O)(=O)c2ccc3c(c2)NC(=O)C(C)C(=O)N3)cc1C (centres undefined) the results were GCN5L2 inh -7%, VDR inh -17%, DT40 TDP1 CPT inconclusive, DT40 TDP1 no CPT 18µM* and PLK1 PBD inh 3%.
`Cn1c(=O)[nH]c(=O)c2c1nc(N1CCNCC1)n2Cc1ccccc1Cl` gave GCN5L2 inh -8%, VDR inh -12%, DT40 TDP1 CPT -4%, DT40 TDP1 no CPT -23% and PLK1 PBD inh -4%.
`O=C(C1CCN(S(=O)(=O)c2ccc(Br)s2)CC1)N1CCCCC1` gave GCN5L2 inh -2%, VDR inh 4%, DT40 TDP1 CPT inconclusive, TDP1 block 8%, DT40 TDP1 no CPT 21µM* and PLK1 PBD inh -10%.
`Cc1c(C)c2c(OCC(=O)O)cc3c(c2oc1=O)CCC(C)(C)O3` gave GCN5L2 inh inconclusive, VDR inh -16%, DT40 TDP1 CPT -21%, DT40 TDP1 no CPT -26% and PLK1 PBD inh -6%.
`O=C(O)C1CCN(c2nc(-c3ccccc3)nc3c2oc2ccccc23)CC1` gave GCN5L2 inh -12%, VDR inh 3%, DT40 TDP1 CPT -26%, TDP1 block 3%, DT40 TDP1 no CPT inconclusive and PLK1 PBD inh -8%.
O=C(CN1C(=O)C(=O)c2ccccc21)c1ccccc1 was read as GCN5L2 inh 1%, VDR inh -15%, DT40 TDP1 CPT 18µM*, DT40 TDP1 no CPT 4.1µM* and PLK1 PBD inh -12%.
For Cc1ccccc1Cn1c(COc2ccc(Cl)cc2)nc2ccccc21 the results were GCN5L2 inh -10%, VDR inh 2%, DT40 TDP1 CPT inconclusive and DT40 TDP1 no CPT 13µM*.
`CCc1ccccc1NC(=O)CSc1nc2n[nH]c(C)c2c(=N)n1-c1cccc(C)c1` gave GCN5L2 inh 8%, VDR inh 1%, DT40 TDP1 CPT 7.3µM*, TDP1 block 5% and DT40 TDP1 no CPT 3.7µM*.
`C[n+]1ccccc1/C=C/c1ccc2ncccc2c1` gave GCN5L2 inh -4%, VDR inh -8%, DT40 TDP1 CPT 5%, DT40 TDP1 no CPT 1% and PLK1 PBD inh -12%.
`CCOc1ccccc1CNC(=O)CN1C(=O)CCCc2ccccc21` gave GCN5L2 inh -13%, VDR inh 25%, DT40 TDP1 CPT inconclusive, TDP1 block 5% and DT40 TDP1 no CPT inconclusive.
`O=C(NCC(c1cccnc1)N1CCN(c2ccc(F)cc2)CC1)c1ccc2c(c1)OCO2` (centres undefined) gave GCN5L2 inh -5%, VDR inh 15%, DT40 TDP1 CPT 16µM*, TDP1 block 1%, DT40 TDP1 no CPT 8.2µM* and PLK1 PBD inh -1%.
`O=C(Nc1ccc(Cl)cc1)NC1CCCCC1Cc1ccco1` (centres undefined) gave GCN5L2 inh -10%, VDR inh -5%, DT40 TDP1 CPT inconclusive, TDP1 block 3%, DT40 TDP1 no CPT 18µM* and PLK1 PBD inh -8%.
Screening COc1ccc(CCNC(=O)Cn2c(=O)n(-c3cc(F)ccc3F)c(=O)c3sccc32)cc1OC returned GCN5L2 inh -8%, VDR inh -12%, DT40 TDP1 CPT inconclusive, TDP1 block 3%, DT40 TDP1 no CPT 15µM* and PLK1 PBD inh -2%.
`C=CCNC(=O)NC(=O)COC(=O)CC(NC(N)=O)c1ccc(Cl)cc1` (centres undefined) gave GCN5L2 inh 17%, VDR inh -3%, DT40 TDP1 CPT -15%, TDP1 block 0%, DT40 TDP1 no CPT inconclusive and PLK1 PBD inh -4%.
For O=C(NCCc1csc(-c2ccc(Cl)cc2)n1)c1ccco1 the results were GCN5L2 inh -2%, VDR inh -2%, DT40 TDP1 CPT inconclusive, TDP1 block 3%, DT40 TDP1 no CPT 15µM* and PLK1 PBD inh -16%.
CCOc1ccc(CCNC(=O)c2cc(-c3ccccc3)c(N3CCOCC3)s2)cc1OCC was read as GCN5L2 inh -13%, VDR inh -3%, DT40 TDP1 CPT inconclusive, TDP1 block 7%, DT40 TDP1 no CPT 3.3µM* and PLK1 PBD inh -15%.

Source: PubChem
